Reference: PubChem BioAssay (EPA / NIEHS)
Records with an inconclusive call do not appear. Calls of active or inactive are those of the source. How the source made its calls, unless noted: active means hit-call score of the fitted dose curve at least 0.9, where 1 is the maximum; inactive means score below 0.9.

How the values were obtained:
[1] = CCTE_Shafer_MEA_dev_firing_rate_mean: CCTE's Neural Network Formation Assay for Mean Firing Rate, Shafer Lab (AID 2284031);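 further: curve fitted for loss of firing so AC50 reflects decreased mean firing rate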
Method in brief: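 Developing rat cortical networks on MEA plates undergo 12-day compound exposure. Firing frequency, averaged across active electrodes, is integrated as area under the curve over four recording days, referenced to DMSO.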

[2] = CCTE_Shafer_MEA_dev_per_burst_spike_percent: CCTE's Neural Network Formation Assay for Percent of Spikes in a Burst, Shafer Lab (AID 2284032);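 further: fitted as a decrease in burst spike percentage below DMSO baseline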
Method in brief: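 Rat primary cortical neurons on 16-electrode MEA wells, dosed from plating day 0 for 12 days with renewal on DIV 5 and 9; spikes-in-bursts percentage averaged over bursting electrodes, collapsed as AUC across days 5, 7, 9, 12; loss direction versus DMSO.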

[3] = CCTE_Shafer_MEA_dev_active_electrodes_number: CCTE's Neural Network Formation Assay for Number of Active Electrodes, Shafer Lab (AID 2284040; active means hit-call score of the fitted dose curve at least 0.9, where 1 is the maximum;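 further: potency for loss of active electrodes versus DMSO so lower counts are hits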)
Method in brief: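 Rat cortical primary cultures, 1.5 x 10^5 cells/well, PEI-coated MEA, laminin drop. Continuous exposure DIV 0–12; full media/compound change DIV 5, 9. Readout: electrodes with mean firing ≥5 spikes/min; AUC across days; loss vs DMSO.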

[4] = CCTE_Shafer_MEA_dev_burst_rate: CCTE's Neural Network Formation Assay for Burst Rate, Shafer Lab (AID 2284042);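 further: potency for loss of burst rate below DMSO control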
Method in brief: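 Rat primary cortical cultures on PEI/laminin MEA; compound from plating, re-dosed at DIV 5, 9 media change. Single-electrode bursts/recording length, well mean of active electrodes; AUC over DIV 5–12 recordings; loss-of-signal vs DMSO.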

[5] = CCTE_Shafer_MEA_dev_bursting_electrodes_number: CCTE's Neural Network Formation Assay for Number of Bursting Electrodes, Shafer Lab (AID 2284043; active means hit-call score of the fitted dose curve at least 0.9, where 1 is the maximum;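 further: potency is for loss of bursting electrodes relative to DMSO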)
Method in brief: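 Primary rat cortical neurons were cultured on PEI-coated 48-well MEA plates (16 electrodes/well) and exposed from plating through day 12, with compound renewed at feeds on DIV 5 and 9. Electrodes bursting ≥1 per 2 min were counted on DIV 5, 7, 9, 12; trapezoidal AUC taken.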

[6] = CCTE_Shafer_MEA_dev_per_burst_interspike_interval: CCTE's Neural Network Formation Assay for Burst Interspike Interval, Shafer Lab (AID 2284044);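 further: mean spike spacing inside bursts as AUC over recordings on days 5 7 9 12; potency for a decrease of within-burst interspike interval below DMSO level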
Method in brief: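 Mean interspike interval within single-electrode bursts, averaged over bursting electrodes, from rat cortical cultures on MEA plates recorded on days 5, 7, 9 and 12. Continuous compound exposure from plating; trapezoidal AUC fitted downward relative to DMSO.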

[7] = CCTE_Shafer_MEA_dev_interburst_interval_mean: CCTE's Neural Network Formation Assay for Mean Interburst Interval, Shafer Lab (AID 2284046);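 further: well-mean interburst interval of bursting electrodes as AUC over four recording days; curve fitted for decrease in interburst interval relative to DMSO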
Method in brief: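 Rat cortical neurons, 1.5 x 10^5 cells/well, 48-well MEA; compound from day 0 through DIV 12, media and treatment renewed DIV 5/9. Recordings DIV 5, 7, 9, 12; well-mean interburst interval → trapezoidal AUC, loss direction vs DMSO.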

[8] = CCTE_Shafer_MEA_dev_network_spike_number: CCTE's Neural Network Formation Assay for Number of Network Spikes, Shafer Lab (AID 2284048);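 further: synchronized bursts across electrodes counted on days 5 7 9 12 and integrated as AUC; fit as a loss of signal meaning fewer network spikes than DMSO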
Method in brief: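 Primary rat cortical neurons were seeded at 1.5 x 10^5 cells/well on PEI-coated 16-electrode MEA wells with laminin, exposed from plating day 0, compound renewed at DIV 5 and 9. Network spikes were recorded on days 5, 7, 9, 12 and summarized as trapezoidal AUC versus DMSO.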

[9] = CCTE_Shafer_MEA_dev_network_spike_peak: CCTE's Neural Network Formation Assay for Mean Number of Electrodes in Network Spike, Shafer Lab (AID 2284049);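 further: fitted for loss of signal meaning fewer electrodes in network spikes than DMSO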
Method in brief: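 Continuous 12-day exposure of rat cortical cultures, starting at plating, on MEA plates. Endpoint: electrodes participating in network-spike peaks, AUC across DIV 5–12, DMSO as negative control.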

[10] = CCTE_Shafer_MEA_dev_spike_duration_mean: CCTE's Neural Network Formation Assay for Mean Spike Duration, Shafer Lab (AID 2284051);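 further: mean network spike duration pooled as area under curve over DIV 5 to 12 recordings; potency for a decrease in mean network spike duration versus DMSO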
Method in brief: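 Rat cortical primary cultures, 48-well MEA (16 electrodes/well); compound from plating, renewed DIV 5, 9. Network spike duration (AxIS adaptive detector) recorded DIV 5/7/9/12, combined as trapezoidal AUC; loss direction vs DMSO.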

[11] = CCTE_Shafer_MEA_dev_network_spike_duration_std: CCTE's Neural Network Formation Assay for Standard Deviation of Network Spike Duration, Shafer Lab (AID 2284052);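 further: area under curve of spike duration SD across recording days 5 to 12; hits are decreases in network spike duration SD versus DMSO vehicle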
Method in brief: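 Rat cortical cultures, 1.5 x 10^5 cells/well, exposed continuously from plating to DIV 12 with media/compound renewal at DIV 5, 9. Spontaneous activity recorded DIV 5/7/9/12, AxIS adaptive spike detector; AUC across days; negative direction vs DMSO.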

[12] = CCTE_Shafer_MEA_dev_per_network_spike_spike_number_mean: CCTE's Neural Network Formation Assay for Mean Number of Spikes in a Network Spike, Shafer Lab (AID 2284053);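 further: fitted as decrease in spikes per network spike relative to DMSO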
Method in brief: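 Rat cortical primary cultures on 48-well MEA; compound from day 0, re-dosed with full media change DIV 5, 9. Recorded DIV 5, 7, 9, 12; spikes in 0.05 s window at network-spike peak ÷ total network spikes; AUC; loss vs DMSO.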

[13] = CCTE_Shafer_MEA_dev_LDH: CCTE's Lactate Dehydrogenase Assay for Cytotoxicity in the Neural Network Formation Assay, Shafer Lab (AID 2284068; active means hit-call score of the fitted dose curve at least 0.9, where 1 is the maximum;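 further: exposure for twelve days from plating with re-dosing on DIV 5 and 9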)
Method in brief: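 Rat cortical primary neurons, MEA culture; dosing day 0–12, full medium plus compound exchange DIV 5, 9. Read-out: LDH enzyme activity, spectrophotometric. DMSO = negative control/baseline; signal loss → cytotoxicity.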

[14] = CCTE_Shafer_MEA_dev_AB: CCTE's Alamar Blue Assay for Cytotoxicity in the Neural Network Formation Assay, Shafer Lab (AID 2284083; active means hit-call score of the fitted dose curve at least 0.9, where 1 is the maximum;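 further: resazurin reduction fluorescence as viability of cultured neurons; twelve days of exposure from plating with re-dosing on DIV 5 and 9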)
Method in brief: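 Rat cortical primary cultures, 1.5 x 10^5 cells/well on MEA; continuous compound exposure over 12 days of network development, re-dosed with full medium change DIV 5 and 9. Alamar Blue fluorescence; loss of signal = cytotoxicity vs DMSO baseline.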

[15] = CCTE_Shafer_MEA_dev_mutual_information_norm: CCTE's Neural Network Formation Assay for Mutual Information Normalization, Shafer Lab (AID 2284091);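 further: mutual information between electrodes summarised as area under curve across four recording days; potency is for a decrease in mutual information relative to DMSO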
Method in brief: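 Rat cortical cultures, 48-well MEA, continuous exposure DIV 0–12 with full media/compound change DIV 5 and 9. Readout: inter-electrode mutual information, AxIS adaptive spike detection; AUC across DIV 5/7/9/12 recordings; DMSO baseline, negative fitting direction.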

[16] = CCTE_Shafer_MEA_dev_correlation_coefficient_mean: CCTE's Neural Network Formation Assay for Mean Correlation Coefficient, Shafer Lab (AID 2284093);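 further: well mean pairwise spike train correlation integrated as AUC over recording days 5 to 12; potency fitted for loss of correlation relative to DMSO vehicle wells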
Method in brief: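 Rat cortical cultures, 1.5 x 10^5 cells/well, dosed from day 0 for 12 days. Spontaneous spikes recorded DIV 5/7/9/12; electrode-pair correlation coefficients averaged, AUC taken. Fit in loss direction vs DMSO.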

[17] = CCTE_Mundy_HCI_Cortical_Synap_Neur_Matur_NeuriteSpotCountPerNeuriteLength: CCTE's Synaptogenesis and Neurite Maturation Assay in rat cortical cells for Neurite Spot Count per Neurite Length, Mundy Lab (AID 2284210)
Method in brief: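 Rat primary cortical cultures, glia arrested with AraC at DIV 5, were dosed with media change at DIV 7 and fixed at DIV 12. Synaptophysin puncta per MAP2-labelled neurite length were quantified by high-content imaging versus DMSO.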

[18] = CCTE_Mundy_HCI_Cortical_NOG_NeuriteLength: CCTE's Neurite Outgrowth Assay in rat cortical cells for Neurite Length, Mundy Lab (AID 2284213);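 further: neurites imaged about 48 to 50 h after chemical exposure began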
Method in brief: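 Neurite length was read by high-content imaging of βIII-tubulin-labelled neurites in rat primary cortical cultures. Activity was fitted relative to DMSO.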

[19] = CCTE_Mundy_HCI_Cortical_Synap_Neur_Matur_NeuriteLength: CCTE's Synaptogenesis and Neurite Maturation Assay in rat cortical cells for Neurite Length, Mundy Lab (AID 2284214)
Method in brief: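 Neurite length in rat primary cortical cultures is imaged after MAP2, synaptophysin and Hoechst staining. Dosing starts DIV 7, ending DIV 12; DMSO serves as negative control and baseline.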

[20] = CCTE_Mundy_HCI_Cortical_Synap_Neur_Matur_NeuriteSpotCountPerNeuron: CCTE's Synaptogenesis and Neurite Maturation Assay in rat cortical cells for Neurite Spot Count per Neuron Count, Mundy Lab (AID 2284215)
Method in brief: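 High-content imaging counts synaptophysin puncta along MAP2-labelled neurites per neuron after chemical exposure of rat cortical cells from DIV 7 to termination at DIV 12 (AraC added DIV 5). Loss of signal relative to DMSO.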

[21] = CCTE_Mundy_HCI_Cortical_Synap_Neur_Matur_SynapseCount: CCTE's Synaptogenesis and Neurite Maturation Assay in rat cortical cells for Synapse Count, Mundy Lab (AID 2284218)
Method in brief: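 Synapse count per neuron is measured in rat cortical neurons exposed to chemicals between DIV 7 and DIV 12, with glial growth arrested by AraC at DIV 5. Synaptophysin and MAP2 staining is imaged automatically; activity is fitted relative to DMSO.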

[22] = CCTE_Mundy_HCI_hN2_NOG_NeuriteCount: CCTE's Neurite Outgrowth Assay in human hN2 cells for Neurite Count, Mundy Lab (AID 2284219; active means hit-call score of the fitted dose curve at least 0.9, where 1 is the maximum)
Method in brief: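 In this morphology assay, hNP1-derived neurons received test chemical 2 h post-plating and were fixed two days later in warm paraformaldehyde/sucrose containing Hoechst 33342. Neurites, labelled by rabbit anti-βIII-tubulin (1:800) and Alexa Fluor-488 (1:500), were counted automatically.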

[23] = CCTE_Mundy_HCI_hN2_NOG_NeuronCount: CCTE's Neurite Outgrowth Assay in human hN2 cells for Neuron Count, Mundy Lab (AID 2284221; active means hit-call score of the fitted dose curve at least 0.9, where 1 is the maximum)
Method in brief: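 Read-out is the number of betaIII-tubulin-positive neurons imaged by automated high-content analysis, with DMSO as negative control.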

[24] = CCTE_Mundy_HCI_Cortical_Synap_Neur_Matur_CellBodySpotCount: CCTE's Synaptogenesis and Neurite Maturation Assay in rat cortical cells for Cell Body Spot Count, Mundy Lab (AID 2284223)
Method in brief: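 High-content imaging counts synaptophysin puncta on neuronal cell bodies per neuron after MAP2/synaptophysin immunostaining. Rat primary cortical cells, glia arrested with AraC at DIV 5, were exposed DIV 7–12; signal decrease measured against DMSO.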

[25] = CCTE_Mundy_HCI_Cortical_NOG_NeuronCount: CCTE's Neurite Outgrowth Assay in rat cortical cells for Neuron Count, Mundy Lab (AID 2284236; active means hit-call score of the fitted dose curve at least 0.9, where 1 is the maximum;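 further: neurons counted by imaging betaIII-tubulin and Hoechst stained cortical cells; cells exposed to compound for about 48 hours before fixation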)
Method in brief: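 Read-out: neuron number by high-content imaging of betaIII-tubulin (Alexa Fluor-488) and Hoechst-labelled rat primary cortical cells.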

[26] = CCTE_Mundy_HCI_hNP1_Casp3_7: CCTE's Caspase-Glo 3/7 Assay in human neuroprogenitor cells for Apoptosis, Mundy Lab (AID 2284240)
Method in brief: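 Neuroepithelial-lineage stem cells from WA09 embryonic cells were treated with chemicals after 40–44 h of culture. Twenty-four hours later, caspase-3/7 activation was detected luminescently after a 30 min room-temperature reagent step, with DMSO as baseline.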

[27] = CCTE_Mundy_HCI_Cortical_Synap_Neur_Matur_NeuronCount: CCTE's Synaptogenesis and Neurite Maturation Assay in rat cortical cells for Neuron Count, Mundy Lab (AID 2284242; active means hit-call score of the fitted dose curve at least 0.9, where 1 is the maximum;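 further: neuron number from Hoechst nuclei and MAP2 staining by high-content imaging; hits reduce neuron count versus DMSO baseline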)
Method in brief: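 Imaging-based neuron count in rat cortical cultures after chemical exposure from DIV 7 to DIV 12, with AraC added at DIV 5. Activity is fitted relative to DMSO.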

Measured: AC50

[CH3][Sn]([CH3])[CH3]
active: [1] 571 nM | [2] 1620 nM | [3] 212 nM | [4] 559 nM | [5] 245 nM | [6] 2330 nM | [7] 2360 nM | [8] 94.4 nM | [9] 224 nM | [10] 151 nM | [11] 77.3 nM | [12] 222 nM | [13] 174 nM | [14] 1580 nM | [15] 221 nM | [16] 222 nM | [18] 1780 nM | [19] 2410 nM | [20] 1770 nM | [21] 1790 nM | [26] 5000 nM | [27] 1670 nM
inactive: [17] | [22] | [23] | [24] | [25]
